NS1 function inh = blocks influenza NS1 protein function; AID 2326; 270,000 tested, 0.4% active; Potency, µM (titrated, usually from 46.1 µM), inactives show at the highest dose activity, positive = more growth; calls by dose curve; further: actives are rising curves; nearly all actives have a fitted effect of over 50% in size
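S. cerevisiae expressing influenza A NS1, grown in glucose, washed, then diluted 1:100 into pH 6.0 -URA galactose medium with 23 nl compound. Growth recovery read as OD600; NS1-free strain serves as control.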
Sm TGR block = inhibitors of Schistosoma mansoni thioredoxin glutathione reductase; Q962Y6; purified TGR, DTNB reduction, TNB absorbance 405 nm; Potency, µM (top dose mostly 114 µM), for inactives: at the highest dose activity change, negative = inhibition, actives largely listed as inhibitors; 360,000 tested, 3% active; further: on the % scale 0 is the no-effect control and ±100 the full control effect; nearly all actives have a fitted effect of over 60% in size
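TGR 20 nM + NADPH 100 uM (dispensed conc.), cpd preinc 15 min RT; start with NADPH (500 uM addition) then DTNB (15 mM addition). Kinetic TNB absorbance, 405 nm filter. Four-parameter Hill fit across titration.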
Pf growth 48h = P. falciparum growth inhibition at 48 hours (one generation). P. falciparum luciferase growth in erythrocytes, 48 h. Potency, µM (doses to about 28.7 µM), inactives show at the highest dose activity change, negative = inhibition, most hits filed as inhibitors. 310,000 tested, 5.9% active. AID 504832; further: on the % scale 0 is the no-effect control and ±100 the full control effect
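Parasite viability was followed by luminescence of a genomically integrated firefly luciferase. Cultures held 0.1% parasitemia at 2% hematocrit (final), incubated under 5% CO2 at 37 C.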
AMA1-RON2 inh = disrupts binding of P. falciparum AMA1 to RON2. AlphaScreen AMA1-biotinylated RON2 peptide binding. Potency, µM (highest dose often 58.2 µM), without a hit: at the highest dose activity change, negative = inhibition, hits mostly inhibitors. 360,000 tested, 0.2% active. AID 720542;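 further: 0% = vehicle wells and -100% = peptide control; nearly all actives have a fitted effect of over 45% in size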
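AMA1 (3D7) with his tag at 25 nM final met compounds first, then biotinylated RON2 peptide at 25 nM; detection used donor plus acceptor beads, 10 µg/mL apiece, read by AlphaScreen after 30 min at room temperature.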
Pf growth 96h = P. falciparum growth inhibition at 96 hours | P. falciparum luciferase reporter growth, 96 h | Potency, µM (titrated, usually from 28.7 µM), for the others: at the highest dose activity change, negative = inhibition, actives largely listed as inhibitors | 320,000 tested, 6.9% active; further: on the % scale 0 is the no-effect control and ±100 the full control effect
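Plates of compound plus infected erythrocytes (2% hematocrit, 0.05% parasitemia final) incubate 96 hours, 37 C, 5% CO2. Detection reagent added; reduced luminescence from the parasites' luciferase reporter flags inhibition.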
Starred values were filed as active, the others as inactive; i = inactive; ? = inconclusive; / = not tested or not shown. Rows were chosen to be rich in hits. Some 11% of all compounds tested hit in one or more screens of this group. Unless noted, the call rests on the fitted dose curve; in most records, active means well fitted curve in the direction sought with a large enough effect; inconclusive means small, poorly fitted or top-dose-only effect, or another doubt; inactive means no such curve, though single readings can be large; an effect the other way counts as inactive or inconclusive. Potency means the concentration at half of the fitted maximal effect.

SMILES	NS1 function inh	Sm TGR block	Pf growth 48h	AMA1-RON2 inh	Pf growth 96h
O=C1CC2(CCN(C(=O)C3CC(=O)N(c4ccccc4)C3)CC2)Oc2ccccc21 (stereo unspecified)	/	0%	?	3%	9.3µM*
CCn1c(=O)c2sccc2n2c(CCCC(=O)N3CCN(c4ccccn4)CC3)nnc12	4%	6%	10µM*	22%	?
O=C1CS/C(=N/N=C2C3CC4CC(C3)CC2C4)N1	8%	5%	6%	31%	13µM*
O=C(c1cccnc1)N1CCN(C/C=C/c2ccccc2)CC1	/	-5%	13%	3%	33%
O=C(Nc1ccc(-c2nc3cc(NC(=O)c4ccc(Cl)cc4)ccc3o2)cc1)c1ccc(Cl)cc1	/	3%	/	/	/
CCc1nc2ccccc2c(C(=O)OCc2nc3ccccc3c(=O)[nH]2)c1C	/	/	/	7%	/
Cc1nc2nc(SCC(=O)NCCCN3CCCCCC3)nn2c(C)c1Cc1ccccc1Cl	1%	4%	-26%	-10%	-6%
O=C1CN(C(=O)COc2ccc([N+](=O)[O-])cc2Cl)c2ccccc2N1	/	-11%	2.9µM*	0%	10µM*
COc1ccc(Nc2ccc(S(=O)(=O)N3CCCCC3)cc2[N+](=O)[O-])cc1OC	?	-4%	?	?	13µM*
Cc1cccc(C)c1NC(=O)CN1CCN(CCCC(c2ccc(F)cc2)c2ccc(F)cc2)CC1	/	1%	12µM*	4%	4.5µM*
Cc1ccc(CS/C(Nc2ccccc2C)=C(\C#N)C(=O)NCc2ccco2)c(C)c1	2%	-6%	2.3µM*	4%	15%
CC1=C(C)C(=O)N(C(C)CCc2ccccc2)C1=O (stereo unspecified)	-6%	0%	-8%	5%	-22%
Cc1ccc(S(=O)(=O)N(Cc2ccc(Cl)cc2)c2ccccc2C(=O)NCc2ccco2)cc1	16%	-3%	6.6µM*	-20%	-20%
O=C1c2ccccc2CC1Sc1nnc(-c2ccncc2)o1 (stereo unspecified)	2%	16µM*	6%	4%	4%
Cc1cc(OCCSc2nnc(-c3cccs3)n2C)ccc1Cl	-169%	-8%	?	40%	-5%
COc1ccc2c(c1)[C@H]1[C@H](CO2)[C@H](c2ccccc2)[C@]2(C)C(=O)Nc3cc(C)ccc3C(=O)N12	/	/	/	-8%	/
O=C(c1ccc(CS(=O)(=O)c2ccc(Br)cc2)o1)N1CCC2(CC1)OCCO2	5%	35µM*	13%	-6%	i
Cc1ccc2cc(CN(CCN3CCOCC3)C(=O)NCc3ccccc3)c(=O)[nH]c2c1C	2%	0%	?	0%	?
O=C(NCc1ccco1)C1CCN(C(=O)c2ccc([N+](=O)[O-])cc2)CC1	10%	25µM*	-8%	-3%	114%
COCc1ccc(CN2CCC(CO)(CC3CCCCO3)CC2)o1 (stereo unspecified)	8%	-25%	8%	23%	?
CCn1cc(CN2CCc3c([nH]c4ccccc34)C2c2cccc(OC)c2)c(C)n1 (stereo unspecified)	-4%	-36%	12µM*	-26%	?
OC1CCN(c2c3c(nc4cc(-c5cccc(F)c5)nn24)CCCC3)CC1	-130%	15%	9.3µM*	5%	19%
COc1cc(Cl)ccc1OC1(C)CCN(Cc2cccn2-c2nccs2)C1 (stereo unspecified)	/	/	/	-27%	/
CCOC(=O)C1(CC2CCCCO2)CCN(Cc2nc3ccccc3nc2C)CC1 (stereo unspecified)	4%	-13%	?	14%	12µM*
Nn1cc(-c2ccccc2)nc1SCC(=O)N1CCN(S(=O)(=O)c2ccc3ccccc3c2)CC1	-9%	2%	9.3µM*	-1%	/
COCCN(C(=O)Cn1c(C(F)(F)F)nc2ccccc21)c1c(N)n(Cc2ccccc2)c(=O)[nH]c1=O	-3%	6%	?	9%	15µM*
CN(CC(=O)Nc1ccccc1Cl)C(=O)COC(=O)/C=C/c1cccc(C(F)(F)F)c1	/	1%	?	2%	-26%
O=C(N/N=C/C(Br)=C\c1ccccc1)c1ccc2nc[nH]c2c1	10%	-20%	23%	13%	?
COc1ccc(Cl)cc1NC(=S)NN1CCOCC1	0%	35µM*	27%	?	13%
